# Results published in PubChem BioAssay (NCATS).
# Results filed as inconclusive are left out. A number with no mark means an inactive call. Activity calls are given as the source filed them. Calls come from the whole dose curve; as a rule, active = well fitted cell-killing curve with a large enough effect; inconclusive = small, poorly fitted or top-dose-only effect, or effect the other way; inactive = no such curve, though single readings can be large or run the other way. Non-standard residues stand in square brackets, D forms with d. Residues, ends and D or L forms follow the SMILES beside them. *: point of attachment. Sta = CC(C)C[C@H](N)[C@@H](O)CC(=O)O; Isovaleryl = CC(C)CC(=O)*
# Assay: Quantitative High-Throughput drug screen in 47 multiple myeloma cell lines against the NCATS MIPE library collection: KMS12PE_JCRB cell viability assay (AID 1918972); note: nearly all actives have a fitted effect of over 30% in size;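 for viability: 100% = DMSO only wells and 0% = wells with media alone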
# Conditions: KMS12PE myeloma viability, CellTiter-Glo ATP, 48 h; series mostly up to 45.8 µM; viability: at the top concentration
# In short: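 Viability readout: CellTiter-Glo luminescence following 5 min room-temperature incubation with reagent. Prior exposure: 48 h, 37C, humidified 5% CO2, 500 cells per well.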
# Potency is the fitted concentration of half-maximal effect.
SMILES,viability,Potency
O=C(O)CCNC(=O)c1ccc(N=Nc2ccc(O)c(C(=O)O)c2)cc1,125%,–
CCN(CC)CCOc1ccc(Nc2ncc3cc(-c4c(Cl)cccc4Cl)c(=O)n(C)c3n2)cc1,–,0.0105 µM (active)
Cc1nc2n(c(=O)c1CCN1CCC(c3noc4cc(F)ccc34)CC1)CCCC2,89.1%,–
COC(=O)N[C@H](C(=O)N[C@@H](Cc1ccccc1)[C@@H](O)CN(Cc1ccc(-c2ccccn2)cc1)NC(=O)[C@@H](NC(=O)OC)C(C)(C)C)C(C)(C)C,122%,–
Nc1cc(C(Cl)=C(Cl)Cl)c(S(N)(=O)=O)cc1S(N)(=O)=O,104%,–
CCC1=C(C)CN(C(=O)NCCc2ccc(S(=O)(=O)NC(=O)NC3CCC(C)CC3)cc2)C1=O (stereo not given),121%,–
CNC[C@H](O)c1ccc(O)c(O)c1,91.6% [at 92.2 µM],–
Oc1ccc2ccccc2c1SSc1c(O)ccc2ccccc12,–,20.9 µM (active)
CC(C)CC(=O)N[C@H](C(=O)N[C@H](C(=O)N[C@@H](CC(C)C)[C@@H](O)CC(=O)N[C@@H](C)C(=O)N[C@@H](CC(C)C)[C@@H](O)CC(=O)O)C(C)C)C(C)C (Isovaleryl-VV[Sta]A[Sta]-OH),86.6%,–
CCCCCCCCCCCCCCCCCCCCCCO,112%,–
CS(=O)(=O)OCCCCOS(C)(=O)=O,136%,–
Nc1nc(N)c(N=O)c(OCC2CCCCC2)n1,–,4.69 µM (active)
N=C(N=C(N)N)N1CCOCC1,133%,–
C[C@H](Cn1cnc2c(N)ncnc21)OCP(=O)(O)O,129%,–
O=c1c(O)c(-c2cc(O)c(O)c(O)c2)oc2cc(O)cc(O)c12,94.6%,–
